{"source": "ChEMBL document CHEMBL3988442", "about": "“University of Dundee, Small-Polar-MMV Screening Library” (2021)", "note": "The campaign covered roughly 48,000 compounds. About 13,000 (27%) showed an effect of 50% or more. The list shows a part of the results."}
{"tested_on": "Wolbachia pipientis", "assay": "Anti-Wolbachia Cell-Based Screen", "type": "functional", "set-up": "scale not given: in the data most compounds retested in dose-response had high values", "details": "5 µM", "units": {"Percent Effect": "%"}}
{"smiles": "Cc1nc2ccccc2nc1CN1CCCC1Cn1cncn1", "note": "(stereo not drawn)", "Percent Effect": -6.198}
{"smiles": "Cc1sc(-c2ccco2)nc1C(=O)N1CCCC1Cn1cccn1", "note": "(stereo not drawn)", "Percent Effect": 99.48}
{"smiles": "Cn1cnc2c1C(COCC1CC1)CN(C(=O)c1cccs1)C2", "note": "(stereo not drawn)", "Percent Effect": -12.17}
{"smiles": "CC(C)N1CCO[C@H]2CN(C(=O)c3ccc(N(C)C)cc3)C[C@H]21", "Percent Effect": -8.625}
{"smiles": "CCn1nc(C)c2nnn(CC(=O)Nc3c(C)cccc3C)c(=O)c21", "Percent Effect": 15.34}
{"smiles": "CN(c1cccnc1N1CCCC1)S(=O)(=O)c1cccs1", "Percent Effect": 3.267}
{"smiles": "CCN(CC)c1ncc(CNCC2CCCn3ccnc32)s1", "note": "(stereo not drawn)", "Percent Effect": 9.152}
{"smiles": "CC(C)(C)C(=O)N1CCN(C(=O)Nc2cnn(CC(F)F)c2)CC1", "Percent Effect": 14.61}
{"smiles": "O=C(O)C(F)(F)F.O=C(c1cscn1)N1CCc2c(COCC3CC3)cncc2C1", "Percent Effect": 89.35}
{"smiles": "COCCN1C[C@H]2CN(C(=O)c3ccno3)CCN2C1=O", "Percent Effect": 3.514}
{"smiles": "CCn1ncnc1CN1CCc2[nH]cnc2C1CCc1ccccc1", "note": "(stereo not drawn)", "Percent Effect": 5.135}
{"smiles": "O=C1O[C@@H]2CN(CCc3ccccc3)C[C@@H]2N1CCCN1CCOCC1", "Percent Effect": -3.811}
{"smiles": "Cc1cc(C(=O)N2C[C@H](CO)C[C@H](CN3CCOCC3)C2)cnc1C", "Percent Effect": 8.759}
{"smiles": "Cc1noc(CN(Cc2ccco2)Cc2cccc3c2OCO3)n1", "Percent Effect": -16.92}
{"smiles": "N#Cc1csc(CN(CC(=O)N2CCCC2)CC2CCCO2)c1", "note": "(stereo not drawn)", "Percent Effect": 4.573}
{"smiles": "CC(=O)N1CCCCC1c1nc2c(c(NC3CCCC3)n1)CN(C)CC2", "note": "(stereo not drawn)", "Percent Effect": 71.52}
{"smiles": "COCCC(=O)N1CCC2(CN(Cc3ccc(OC)c(F)c3)C2)C1", "Percent Effect": 5.323}
{"smiles": "CCc1ccc(NC(=O)N2C[C@H]3C[C@H](C(=O)NC(C)C)[C@@H](C2)O3)cc1", "Percent Effect": 101}
{"smiles": "O=C(NCCNc1ncccn1)N1CCSCC1", "Percent Effect": -3.552}
{"smiles": "COc1ccc2c(c1)C1(CCN(Cc3cnn(C)c3)CC1)N(C)CC2.O=C(O)C(F)(F)F", "Percent Effect": 2.583}
{"smiles": "OC1CCCN(Cc2cn(CC3CCN(C4CCSCC4)CC3)nn2)C1", "note": "(stereo not drawn)", "Percent Effect": -15.38}
{"smiles": "CC(C)(C)Nc1c(C2CCN(C(=O)C3CC3)CC2)nc2ccccn12", "Percent Effect": 95.08}
{"smiles": "CC(=O)NCC1CCN(c2cc(C)nc(-c3ccncc3)n2)CC1", "Percent Effect": 110}
{"smiles": "CN(Cc1cccnc1)CC1CC12CCN(Cc1nccs1)CC2", "note": "(stereo not drawn)", "Percent Effect": 11.24}
{"smiles": "Cc1cnc(CNC(=O)[C@@]23CCO[C@@H]2CCN(c2ncccn2)C3)cn1", "Percent Effect": 105.8}
{"smiles": "Cc1noc([C@@]23CCO[C@@H]2CCN(C(=O)C2CCOCC2)C3)n1", "Percent Effect": -2.403}
{"smiles": "CN1[C@@H](C(=O)NCC2CC2)C[C@H]2CN(Cc3cccc(C#N)c3)C[C@H]21.O=C(O)C(F)(F)F.O=C(O)C(F)(F)F", "Percent Effect": 99.16}
{"smiles": "Cc1ccc(NC2CCN(C(=O)CCNS(C)(=O)=O)CC2)nn1", "Percent Effect": -0.08742}
{"smiles": "CCn1cc(CN2CCCn3nc(CCC(=O)NCCO)cc3C2)cn1", "Percent Effect": -3.785}
{"smiles": "CS(=O)(=O)NCc1n[nH]c2c1CCN(C(=O)c1ccsc1)C2", "Percent Effect": -6.349}
{"smiles": "CNS(=O)(=O)CCCN1CCCC1c1cc(C)on1", "note": "(stereo not drawn)", "Percent Effect": -6.242}
{"smiles": "Cc1cc(-c2ccc(=O)n(C3CCN(S(=O)(=O)N(C)C)CC3)n2)c(C)o1", "Percent Effect": 95.62}
{"smiles": "Cc1nccc(N[C@H]2CN(CCS(C)(=O)=O)C[C@@H]2C2CC2)n1", "Percent Effect": -10.57}
{"smiles": "Cn1cc(C2COC3(CCN(C(=O)Cc4ccccc4)CC3)C2)cn1", "note": "(stereo not drawn)", "Percent Effect": 95.06}
{"smiles": "COc1ncccc1C(=O)N1CC(c2nc(-c3ccccn3)no2)C1", "Percent Effect": -3.614}
{"smiles": "CN(C)CC1CN(C(=O)NCc2ccccc2)Cc2nccn2C1.O=C(O)C(F)(F)F", "note": "(stereo not drawn)", "Percent Effect": -13.89}
{"smiles": "Cc1nn2c(NCC(=O)NC3CC3)cc(-c3ccccc3)nc2c1C", "Percent Effect": 7.066}
{"smiles": "C[C@@H]1CN(C2CCN(Cc3cnc(-c4cccs4)nc3)CC2)C[C@H](C)O1", "Percent Effect": -8.003}
{"smiles": "O=C(NC1CCCc2nc(N3CCCCC3)ncc21)C1CCCC1", "note": "(stereo not drawn)", "Percent Effect": 90.75}
{"smiles": "O=C1NCC(C(=O)Nc2ncc(Cc3ccc(F)cc3F)s2)N1", "note": "(stereo not drawn)", "Percent Effect": 122.8}
{"smiles": "COC[C@@]12CCC[C@@H]1CN(C(=O)COc1ccccc1OC)C2", "Percent Effect": 104.3}
{"smiles": "Cc1ccc(-c2cc(CN(CC(N)=O)CC(C)C)on2)cc1", "Percent Effect": -24.63}
{"smiles": "O=C(O)c1cc(NS(=O)(=O)c2cccc(Cl)c2F)ccc1Cl", "Percent Effect": -8.503}
{"smiles": "CCC1CN(Cc2c(O)ccc3oc4c(c23)CCCC4)CCO1", "note": "(stereo not drawn)", "Percent Effect": -8.053}
{"smiles": "CC1CCCCN1CCNC(=O)c1ccn(-c2ccc(F)cc2)n1", "note": "(stereo not drawn)", "Percent Effect": 4.653}
{"smiles": "CN(Cc1cc(-c2ccccc2)no1)CC1CCCN1c1cccnn1", "note": "(stereo not drawn)", "Percent Effect": 1.009}
{"smiles": "Cc1cnn(CCNCc2ccccc2OCc2cccnc2)c1", "Percent Effect": -3.699}
{"smiles": "Cc1ncsc1CCC(=O)NCc1cc2n(n1)CCN(C(=O)N(C)C)C2", "Percent Effect": -5.05}
{"smiles": "CCc1ccsc1CNC(=O)CNC(=O)C(C)(C)C", "Percent Effect": -1.133}
{"smiles": "CCc1cc(N(C)Cc2nonc2C)nc(N2CCOCC2)n1", "Percent Effect": -1.429}
{"smiles": "Cc1cc(C)n(-c2ccc(C(=O)NCc3cncn3CC(C)C)cc2)n1", "Percent Effect": -4.296}
{"smiles": "CC1(C)CN=C(N2CCN(CC3CCCCO3)CC2)S1", "note": "(stereo not drawn)", "Percent Effect": 87.51}
{"smiles": "COCC(=O)NC[C@@]1(COc2cnccn2)C[C@@H](O)[C@@H](O)C1.Cl", "Percent Effect": -5.232}
{"smiles": "Cc1ccccc1CSc1nc(N)cc(N2CCCC(O)C2)n1", "note": "(stereo not drawn)", "Percent Effect": -23.5}
{"smiles": "COc1cc(C(=O)N2Cc3cnc(C(C)(C)C)nc3C2)ccn1", "Percent Effect": -33.89}
{"smiles": "COc1ccccc1OC1CCN(C(=O)c2cnc(C)cc2C)CC1", "Percent Effect": -3.522}
{"smiles": "N#Cc1ccccc1CC1CCCS(=O)(=O)C1", "note": "(stereo not drawn)", "Percent Effect": 23.18}
{"smiles": "CC(C)c1nn(C)c(N(C)C)c1CNCC(O)c1ccccc1", "note": "(stereo not drawn)", "Percent Effect": 92.25}
{"smiles": "CCN1CC2(CCN(CCOCCO)CC2)CC(c2ccccc2)C1=O", "note": "(stereo not drawn)", "Percent Effect": 6.251}
{"smiles": "Cc1nc2c(c(N(C)CC3Cc4ccccc4CN3C)n1)CCNCC2", "note": "(stereo not drawn)", "Percent Effect": -8.073}
{"smiles": "CN1CCO[C@@H]2CN(S(=O)(=O)c3ccccc3)C[C@@H]2C1.O=C(O)C(F)(F)F", "Percent Effect": 98.27}
{"smiles": "CCCc1nnc2sc(C3CCN(C4CCN(C)CC4)CC3)nn12", "Percent Effect": 110.3}
{"smiles": "Cc1cc(CN2CCN(CC(O)c3ccccc3)CC2)no1", "note": "(stereo not drawn)", "Percent Effect": -10.98}
{"smiles": "COc1ncccc1CNC(=O)NCCNC(=O)c1ccco1", "Percent Effect": 0.6647}
{"smiles": "CCc1ccc2nc(NCC(O)CO)cc(C)c2c1", "note": "(stereo not drawn)", "Percent Effect": -9.237}
{"smiles": "CCc1ccccc1-n1cc(O)c(C(=O)N2CCCCC2)n1", "Percent Effect": -6.715}
{"smiles": "CC(C(=O)Nc1ncccn1)N1CCCN(c2nccs2)CC1", "note": "(stereo not drawn)", "Percent Effect": -8.894}
{"smiles": "CC(C)(CNC(=O)Nc1cccc(-c2cccs2)c1)C(N)=O", "Percent Effect": 3.927}
